PubChem BioAssay (NCI)
About 83,000 compounds went through this panel and 20% of them were active in at least one assay; those are over-represented in the sample as a whole.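 Interpretation: 100, growth as untreated; towards 0, rising growth inhibition; 0, no net growth; 0 to -100, cell death. Compounds scoring below 10 were considered active.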 A number with no mark means an inactive call. Calls of active or inactive are those of the source.

Experiments:
Experiment in all cases: NCI-60 one-dose screen, 48 h (100 = growth as untreated, 0 = no growth, -100 = all killed)
NCI-H23 lung = settings: 10 µM unless noted
NCI-H226 lung = settings: 10 µM unless noted
NCI-H322M lung = settings: 10 µM unless noted
HOP-62 NSCLC = settings: 10 µM unless noted
NCI-H460 lung = settings: 10 µM unless noted
HOP-92 NSCLC = settings: 10 µM unless noted
NCI-H522 lung = settings: 10 µM unless noted
A549/ATCC NSCLC = settings: 10 µM unless noted
786-0 renal = settings: 10 µM unless noted
COLO 205 colon = settings: 10 µM unless noted
DU-145 prostate = settings: 10 µM unless noted
K-562 leukemia = settings: 10 µM unless noted
MALME-3M melanoma = settings: 10 µM unless noted
MDA-MB-231 breast = settings: 10 µM unless noted
RXF 393 renal = settings: 10 µM unless noted
SF-268 CNS = settings: 10 µM unless noted
SF-295 CNS = settings: 10 µM unless noted
SF-539 CNS = settings: 10 µM unless noted
UACC-257 melanoma = settings: 10 µM
M14 melanoma = settings: 10 µM unless noted

`COC(=O)c1c(C(=O)OC)c2n(CC(=O)Nc3cccc4cccnc34)c3ccccc3n2c1C(=O)c1ccc(C)cc1` was tested, and the growth (NCI-H23 lung) was 94.1%, the growth (NCI-H226 lung) was 88% and the growth (NCI-H322M lung) was 99%. It also gave a growth (HOP-62 NSCLC) of 96%, a growth (NCI-H460 lung) of 103% and a growth (HOP-92 NSCLC) of 89.7%. For the same compound, the growth (NCI-H522 lung) was 80.5%, the growth (A549/ATCC NSCLC) was 91.2% and the growth (786-0 renal) was 101%. The growth (COLO 205 colon) was 114%, the growth (DU-145 prostate) was 105% and the growth (K-562 leukemia) was 91.2%. The growth (MALME-3M melanoma) was 97.7%, the growth (MDA-MB-231 breast) was 88.4% and the growth (RXF 393 renal) was 97.8%. It also gave a growth (SF-268 CNS) of 97.2%, a growth (SF-295 CNS) of 95.1% and a growth (SF-539 CNS) of 106%. It also gave a growth (UACC-257 melanoma) of 104% and a growth (M14 melanoma) of 99.9%.

For `CN1CCN(c2ccc3c(c2)nc(NNC(=O)c2ccncn2)c2cccn23)CC1`, the growth (NCI-H23 lung) was 36.2%, the growth (NCI-H226 lung) was 44.5% and the growth (NCI-H322M lung) was 30.2%. It also gave a growth (HOP-62 NSCLC) of 35.7%, a growth (NCI-H460 lung) of 27.4% and a growth (HOP-92 NSCLC) of 53.1%. The growth (NCI-H522 lung) was 18.2%, the growth (A549/ATCC NSCLC) was 23.3% and the growth (786-0 renal) was 9.5% (active). It also gave a growth (COLO 205 colon) of 17.9%, a growth (DU-145 prostate) of 27.5% and a growth (K-562 leukemia) of 25.6%. For the same compound, the growth (MALME-3M melanoma) was 43.9%, the growth (MDA-MB-231 breast) was 36.9% and the growth (RXF 393 renal) was 66.5%. The growth (SF-268 CNS) was 26.6%, the growth (SF-295 CNS) was 0.713% (active) and the growth (SF-539 CNS) was 24.2%. For the same compound, the growth (UACC-257 melanoma) was 42.8% and the growth (M14 melanoma) was 9.89% (active).

In the case of `CC1CCN(S(=O)(=O)c2ncsc2-c2ccccc2)CC1`, the growth (NCI-H23 lung) is reported as 92.9%, the growth (NCI-H226 lung) is reported as 99.9% and the growth (NCI-H322M lung) is reported as 98.6%. The growth (HOP-62 NSCLC) was 85.3%, the growth (NCI-H460 lung) was 91.5% and the growth (HOP-92 NSCLC) was 116%. The growth (NCI-H522 lung) was 98.5%, the growth (A549/ATCC NSCLC) was 93.1% and the growth (786-0 renal) was 30.8%. The growth (COLO 205 colon) was 112%, the growth (DU-145 prostate) was 92% and the growth (K-562 leukemia) was 72.7%. For the same compound, the growth (MALME-3M melanoma) was 78.7%, the growth (MDA-MB-231 breast) was 92% and the growth (RXF 393 renal) was 9.28% (active). It also gave a growth (SF-268 CNS) of 82.9%, a growth (SF-295 CNS) of 30.7% and a growth (SF-539 CNS) of 44.3%. It also gave a growth (UACC-257 melanoma) of 106% and a growth (M14 melanoma) of 83.5%.

For `O=C(Nc1ccc(Cl)cc1)Nc1nc2ccc([N+](=O)[O-])cc2s1`, the growth (NCI-H23 lung) was -45.5% (active), the growth (NCI-H226 lung) was -15% (active) and the growth (NCI-H322M lung) was 2.65% (active). The growth (HOP-62 NSCLC) was -33.5% (active), the growth (NCI-H460 lung) was -9.27% (active) and the growth (HOP-92 NSCLC) was -25.9% (active). For the same compound, the growth (NCI-H522 lung) was -21.3% (active), the growth (A549/ATCC NSCLC) was 1.71% (active) and the growth (786-0 renal) was 5.56% (active). For the same compound, the growth (COLO 205 colon) was -62.6% (active), the growth (DU-145 prostate) was 14% and the growth (K-562 leukemia) was 1.43% (active). The growth (MALME-3M melanoma) was -21.3% (active), the growth (MDA-MB-231 breast) was -17.5% (active) and the growth (RXF 393 renal) was -37.2% (active). The growth (SF-268 CNS) was 7.98% (active), the growth (SF-295 CNS) was -57.9% (active) and the growth (SF-539 CNS) was -22.3% (active). The growth (UACC-257 melanoma) was -32.6% (active) and the growth (M14 melanoma) was -20.4% (active).

Compound `C#C[C@]1(O)CC[C@H]2[C@@H]3CC=C4c5sc(Nc6nc(C)cc(OC)n6)nc5CC[C@]4(C)[C@H]3CC[C@@]21C` has a growth (NCI-H23 lung) of 71.9%, a growth (NCI-H226 lung) of 71% and a growth (NCI-H322M lung) of 92.9%. The growth (HOP-62 NSCLC) was 40%, the growth (NCI-H460 lung) was 21.9% and the growth (HOP-92 NSCLC) was 43.9%. For the same compound, the growth (NCI-H522 lung) was 88.1%, the growth (A549/ATCC NSCLC) was 53.9% and the growth (786-0 renal) was -4.27% (active). For the same compound, the growth (COLO 205 colon) was 78.5%, the growth (DU-145 prostate) was 61.4% and the growth (K-562 leukemia) was 14%. For the same compound, the growth (MALME-3M melanoma) was 24%, the growth (MDA-MB-231 breast) was 56.1% and the growth (RXF 393 renal) was -34.9% (active). The growth (SF-268 CNS) was 35.8%, the growth (SF-295 CNS) was -60% (active) and the growth (SF-539 CNS) was -14.8% (active). It also gave a growth (UACC-257 melanoma) of 46.1% and a growth (M14 melanoma) of 27%.

`O=C1CSC(=O)N1Cc1cc2ccccc2nc1Cl` gave a growth (NCI-H23 lung) of 99.7%, a growth (NCI-H226 lung) of 102% and a growth (NCI-H322M lung) of 108%. For the same compound, the growth (HOP-62 NSCLC) was 101%, the growth (NCI-H460 lung) was 106% and the growth (HOP-92 NSCLC) was 94.5%. The growth (NCI-H522 lung) was 94.3%, the growth (A549/ATCC NSCLC) was 99.6% and the growth (786-0 renal) was 100%. It also gave a growth (COLO 205 colon) of 109%, a growth (DU-145 prostate) of 104% and a growth (K-562 leukemia) of 99.8%. It also gave a growth (MALME-3M melanoma) of 94.2%, a growth (MDA-MB-231 breast) of 103% and a growth (RXF 393 renal) of 96%. It also gave a growth (SF-268 CNS) of 99.1%, a growth (SF-295 CNS) of 101% and a growth (SF-539 CNS) of 108%. For the same compound, the growth (UACC-257 melanoma) was 103% and the growth (M14 melanoma) was 103%.

For `Cc1ccc(Nc2ncnc3c2c(C)nn3-c2ccc([N+](=O)[O-])cc2)cc1`, the growth (NCI-H23 lung) was 77.3%, the growth (NCI-H226 lung) was 8.18% (active) and the growth (NCI-H322M lung) was 88.5%. For the same compound, the growth (HOP-62 NSCLC) was 60.3%, the growth (NCI-H460 lung) was 30.7% and the growth (HOP-92 NSCLC) was 111%. The growth (NCI-H522 lung) was 74.8%, the growth (A549/ATCC NSCLC) was 45.1% and the growth (786-0 renal) was 86.9%. For the same compound, the growth (COLO 205 colon) was 72.2%, the growth (DU-145 prostate) was 89.4% and the growth (K-562 leukemia) was 69.1%. It also gave a growth (MALME-3M melanoma) of 84.7%, a growth (MDA-MB-231 breast) of 80.8% and a growth (RXF 393 renal) of 60.8%. For the same compound, the growth (SF-268 CNS) was 79.1%, the growth (SF-295 CNS) was 69.7% and the growth (SF-539 CNS) was 74.4%. For the same compound, the growth (UACC-257 melanoma) was 93.3% and the growth (M14 melanoma) was 80.6%.

Compound `C/C(=C(/C)C1CC1CCN(C(=O)c1ccc([N+](=O)[O-])cc1)S(=O)(=O)c1ccc(C)cc1)C1CCCCC1` (stereo not given) has a growth (NCI-H23 lung) of 87.2%, a growth (NCI-H226 lung) of 90.8% and a growth (NCI-H322M lung) of 100%. For the same compound, the growth (HOP-62 NSCLC) was 109%, the growth (NCI-H460 lung) was 98.6% and the growth (HOP-92 NSCLC) was -49% (active). For the same compound, the growth (NCI-H522 lung) was 83.8%, the growth (A549/ATCC NSCLC) was 97.8% and the growth (786-0 renal) was 96.2%. For the same compound, the growth (COLO 205 colon) was 112%, the growth (DU-145 prostate) was 96.6% and the growth (K-562 leukemia) was 74.7%. For the same compound, the growth (MALME-3M melanoma) was 98.3%, the growth (MDA-MB-231 breast) was 97.3% and the growth (RXF 393 renal) was 105%. For the same compound, the growth (SF-268 CNS) was 96.5%, the growth (SF-295 CNS) was 104% and the growth (SF-539 CNS) was 100%. For the same compound, the growth (UACC-257 melanoma) was 96.9% and the growth (M14 melanoma) was 97.7%.
